Results from the supplement of paper PMC11732987, “Enantioselective OTUD7B fragment discovery through chemoproteomics screening and high-throughput optimisation” (Communications Chemistry, 2025).

Columns and labels:
Assay in all cases: log2 ratio of Biotin-Ahx-Ub-VS probe labelling (fragment/DMSO); higher = less target engagement (more negative = stronger competition), active = hit call of the paper (q ≤ 0.05, log2 ratio ≤ -1)
Settings in all cases: compound concentration: 200 uM; treatment time: 3 h
[1] = target: T1, OTUD6B (UniProt Q8N6M0)
T1 sequence (whole entry): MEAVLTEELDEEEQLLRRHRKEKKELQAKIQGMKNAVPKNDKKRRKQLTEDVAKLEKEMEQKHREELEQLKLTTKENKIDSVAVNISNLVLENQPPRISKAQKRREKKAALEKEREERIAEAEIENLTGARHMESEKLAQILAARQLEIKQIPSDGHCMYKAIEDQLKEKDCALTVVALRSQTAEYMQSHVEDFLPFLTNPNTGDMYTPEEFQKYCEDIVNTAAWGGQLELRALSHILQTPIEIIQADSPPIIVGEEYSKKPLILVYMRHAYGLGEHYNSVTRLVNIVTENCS
Summary of the method: (§1)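 Using Biotin-Ahx-Ub-VS at 0.5 µM final for 1 h, DUBs were labelled in HEK293T lysate (495 µg per sample) that had first been treated in triplicate with fragment at 200 µM or vehicle for 3 h. NeutrAvidin enrichment, LysC and trypsin digestion and diaPASEF LC-MS/MS followed. Spectronaut label-free quantities were global-median-normalised. Values are average log2 fragment/vehicle ratios by unpaired t-test, using proteins with ≥2 unique peptides.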

[2] = target: T2, OTUD7B (UniProt Q6GQQ9)
T2 sequence (whole entry): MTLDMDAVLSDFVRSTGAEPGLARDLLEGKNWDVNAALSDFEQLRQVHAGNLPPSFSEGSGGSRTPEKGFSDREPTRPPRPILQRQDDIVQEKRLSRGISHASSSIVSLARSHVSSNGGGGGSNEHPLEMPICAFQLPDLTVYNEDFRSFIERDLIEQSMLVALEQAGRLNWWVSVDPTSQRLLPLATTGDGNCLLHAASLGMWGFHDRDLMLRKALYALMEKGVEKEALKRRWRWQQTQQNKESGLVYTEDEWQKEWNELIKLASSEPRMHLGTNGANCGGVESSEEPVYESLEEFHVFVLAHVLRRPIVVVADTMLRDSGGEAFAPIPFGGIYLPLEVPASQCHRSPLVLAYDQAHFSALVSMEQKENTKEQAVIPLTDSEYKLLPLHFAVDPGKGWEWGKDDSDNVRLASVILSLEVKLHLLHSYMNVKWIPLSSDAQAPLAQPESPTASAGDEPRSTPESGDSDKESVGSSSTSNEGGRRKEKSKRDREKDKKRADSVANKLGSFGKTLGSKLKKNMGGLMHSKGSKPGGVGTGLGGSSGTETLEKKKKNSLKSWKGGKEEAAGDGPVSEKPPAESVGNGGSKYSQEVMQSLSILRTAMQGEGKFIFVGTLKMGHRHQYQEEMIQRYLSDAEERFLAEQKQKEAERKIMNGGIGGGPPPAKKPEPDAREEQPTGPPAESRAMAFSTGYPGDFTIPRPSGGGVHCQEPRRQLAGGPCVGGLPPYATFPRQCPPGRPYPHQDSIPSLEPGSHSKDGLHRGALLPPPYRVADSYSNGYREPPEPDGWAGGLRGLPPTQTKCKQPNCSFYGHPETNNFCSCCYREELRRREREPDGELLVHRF
Summary of the method: as §1

[3] = target: PRPF8 (UniProt Q6P2Q9)
Summary of the method: as §1

[4] = target: T3, PSMD7 (UniProt P51665)
T3 sequence (whole entry): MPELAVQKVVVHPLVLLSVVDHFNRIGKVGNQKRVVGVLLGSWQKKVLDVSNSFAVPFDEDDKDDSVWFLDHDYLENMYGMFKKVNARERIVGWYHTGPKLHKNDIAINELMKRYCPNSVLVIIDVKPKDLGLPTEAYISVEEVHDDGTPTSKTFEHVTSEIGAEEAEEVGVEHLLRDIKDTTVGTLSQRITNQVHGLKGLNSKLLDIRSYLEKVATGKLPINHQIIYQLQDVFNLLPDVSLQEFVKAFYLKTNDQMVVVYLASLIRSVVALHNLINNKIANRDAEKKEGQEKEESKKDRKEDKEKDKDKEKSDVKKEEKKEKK
Summary of the method: as §1

[5] = target: UCHL1 (UniProt P09936)
Chain of UCHL1 (P09936 whole entry, looked up): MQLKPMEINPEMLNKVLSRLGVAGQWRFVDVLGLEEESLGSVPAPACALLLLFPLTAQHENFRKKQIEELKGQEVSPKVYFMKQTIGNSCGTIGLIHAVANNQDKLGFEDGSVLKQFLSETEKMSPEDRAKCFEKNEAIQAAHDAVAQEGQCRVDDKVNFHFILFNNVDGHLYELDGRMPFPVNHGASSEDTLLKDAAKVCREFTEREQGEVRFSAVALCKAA
Summary of the method: as §1

[6] = target: T4, UCHL3 (UniProt P15374)
T4 sequence (whole entry): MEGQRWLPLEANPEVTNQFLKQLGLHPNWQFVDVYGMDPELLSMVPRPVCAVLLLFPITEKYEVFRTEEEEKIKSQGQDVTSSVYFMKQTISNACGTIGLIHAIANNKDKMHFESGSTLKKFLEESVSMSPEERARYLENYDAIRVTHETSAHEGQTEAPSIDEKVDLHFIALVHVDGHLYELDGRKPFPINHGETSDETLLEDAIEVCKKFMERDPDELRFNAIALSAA
Summary of the method: as §1

[7] = target: T5, UCHL5 (UniProt Q9Y5K5)
T5 sequence (whole entry): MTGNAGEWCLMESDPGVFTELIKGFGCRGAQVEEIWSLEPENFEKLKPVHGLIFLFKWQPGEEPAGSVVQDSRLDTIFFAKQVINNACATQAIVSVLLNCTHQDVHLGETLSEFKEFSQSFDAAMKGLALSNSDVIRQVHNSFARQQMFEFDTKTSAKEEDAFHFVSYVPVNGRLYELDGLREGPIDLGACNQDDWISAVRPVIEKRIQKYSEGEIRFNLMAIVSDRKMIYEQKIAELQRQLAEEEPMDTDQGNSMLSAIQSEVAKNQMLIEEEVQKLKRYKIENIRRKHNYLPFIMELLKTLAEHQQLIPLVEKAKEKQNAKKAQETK
Summary of the method: as §1

[8] = target: USP10 (UniProt Q14694)
Chain of USP10 (Q14694 whole entry): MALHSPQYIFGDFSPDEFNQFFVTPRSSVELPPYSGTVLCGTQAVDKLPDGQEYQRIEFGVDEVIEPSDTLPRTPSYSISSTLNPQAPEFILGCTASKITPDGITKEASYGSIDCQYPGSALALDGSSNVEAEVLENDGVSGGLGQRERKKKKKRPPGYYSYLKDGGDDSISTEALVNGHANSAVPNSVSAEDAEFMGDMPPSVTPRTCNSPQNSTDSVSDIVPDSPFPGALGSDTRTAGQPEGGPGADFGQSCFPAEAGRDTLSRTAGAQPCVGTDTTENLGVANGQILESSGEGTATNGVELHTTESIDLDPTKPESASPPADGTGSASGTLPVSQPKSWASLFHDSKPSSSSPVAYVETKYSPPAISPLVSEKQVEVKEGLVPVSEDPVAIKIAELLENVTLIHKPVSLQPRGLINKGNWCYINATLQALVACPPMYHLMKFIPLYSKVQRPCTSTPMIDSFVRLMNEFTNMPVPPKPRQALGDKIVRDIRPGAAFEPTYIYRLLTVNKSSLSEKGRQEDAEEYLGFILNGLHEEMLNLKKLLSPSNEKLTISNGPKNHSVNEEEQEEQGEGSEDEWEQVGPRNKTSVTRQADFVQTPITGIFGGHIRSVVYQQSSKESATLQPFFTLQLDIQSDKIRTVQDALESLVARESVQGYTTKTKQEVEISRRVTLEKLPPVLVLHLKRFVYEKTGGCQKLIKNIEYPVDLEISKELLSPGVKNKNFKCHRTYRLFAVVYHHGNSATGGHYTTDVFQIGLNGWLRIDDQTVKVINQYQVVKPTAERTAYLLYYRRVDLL
Summary of the method: as §1

[9] = target: T6, USP15 (UniProt Q9Y4E8)
T6 sequence (whole entry): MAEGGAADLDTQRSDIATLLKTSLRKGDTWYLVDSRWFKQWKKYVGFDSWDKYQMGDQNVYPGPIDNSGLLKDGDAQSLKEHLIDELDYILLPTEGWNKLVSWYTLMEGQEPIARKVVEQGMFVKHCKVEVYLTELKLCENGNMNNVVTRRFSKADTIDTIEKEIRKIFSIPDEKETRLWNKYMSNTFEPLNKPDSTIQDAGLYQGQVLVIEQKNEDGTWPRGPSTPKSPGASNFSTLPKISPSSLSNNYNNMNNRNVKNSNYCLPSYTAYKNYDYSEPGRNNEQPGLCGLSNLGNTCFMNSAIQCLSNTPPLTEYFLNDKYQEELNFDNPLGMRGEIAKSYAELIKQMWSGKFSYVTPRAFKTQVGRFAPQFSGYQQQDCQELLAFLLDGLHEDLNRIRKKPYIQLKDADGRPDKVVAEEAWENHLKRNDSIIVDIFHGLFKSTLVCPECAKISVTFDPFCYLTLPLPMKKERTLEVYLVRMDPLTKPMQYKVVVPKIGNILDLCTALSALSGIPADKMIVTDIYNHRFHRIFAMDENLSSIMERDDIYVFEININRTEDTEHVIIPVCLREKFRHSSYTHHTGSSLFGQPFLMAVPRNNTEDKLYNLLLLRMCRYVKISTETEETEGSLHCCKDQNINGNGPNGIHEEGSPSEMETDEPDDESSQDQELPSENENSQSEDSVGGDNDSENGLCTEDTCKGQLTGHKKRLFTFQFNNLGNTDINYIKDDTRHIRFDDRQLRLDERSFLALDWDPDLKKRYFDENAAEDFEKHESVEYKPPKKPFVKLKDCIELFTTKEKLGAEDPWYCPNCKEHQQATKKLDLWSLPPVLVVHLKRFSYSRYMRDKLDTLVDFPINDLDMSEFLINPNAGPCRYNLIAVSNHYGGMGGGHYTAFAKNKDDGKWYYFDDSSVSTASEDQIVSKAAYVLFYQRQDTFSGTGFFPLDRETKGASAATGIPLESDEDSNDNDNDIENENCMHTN
Summary of the method: as §1

[10] = target: USP16 (UniProt Q9Y5T5)
Chain of USP16 (Q9Y5T5 whole entry, looked up): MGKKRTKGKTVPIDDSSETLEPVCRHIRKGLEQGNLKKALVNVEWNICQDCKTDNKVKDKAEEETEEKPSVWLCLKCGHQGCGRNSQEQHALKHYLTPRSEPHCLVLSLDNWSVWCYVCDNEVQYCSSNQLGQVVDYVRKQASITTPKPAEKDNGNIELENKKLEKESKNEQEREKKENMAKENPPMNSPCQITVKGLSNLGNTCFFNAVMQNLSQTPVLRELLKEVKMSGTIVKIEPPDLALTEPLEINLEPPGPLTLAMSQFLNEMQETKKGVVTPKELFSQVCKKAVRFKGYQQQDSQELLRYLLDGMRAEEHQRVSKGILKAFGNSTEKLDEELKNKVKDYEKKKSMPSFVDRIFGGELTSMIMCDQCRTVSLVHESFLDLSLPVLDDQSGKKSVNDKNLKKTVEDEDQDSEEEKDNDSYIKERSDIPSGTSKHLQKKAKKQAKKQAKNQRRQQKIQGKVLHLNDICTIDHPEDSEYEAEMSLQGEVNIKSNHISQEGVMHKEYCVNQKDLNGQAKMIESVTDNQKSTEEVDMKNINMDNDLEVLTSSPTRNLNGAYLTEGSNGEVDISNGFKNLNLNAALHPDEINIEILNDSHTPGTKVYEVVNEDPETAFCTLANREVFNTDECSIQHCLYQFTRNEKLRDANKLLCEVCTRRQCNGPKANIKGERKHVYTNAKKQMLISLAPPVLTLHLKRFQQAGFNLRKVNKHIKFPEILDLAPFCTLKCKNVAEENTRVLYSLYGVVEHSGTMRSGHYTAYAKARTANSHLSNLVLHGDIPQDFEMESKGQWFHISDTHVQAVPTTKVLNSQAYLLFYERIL
Summary of the method: as §1

Measured: log2 ratio of Biotin-Ahx-Ub-VS probe labelling

Cl.O=C(CCl)N1CCN(Cc2ccccc2)CC1
inactive: [1] -0.117 | [2] -0.1 | [3] -0.0463 | [4] -0.259 | [5] -0.902 | [6] 0.47 | [7] -0.282 | [8] -0.119 | [9] -0.171 | [10] -0.587
